# Where “and” joins values, the source holds several entries; their conditions need not be identical. Equal values may be shown once. Inconclusive results are not listed. Some compounds were tested as several samples or in several runs, with calls that do not always agree. Calls of active or inactive are those of the source. Calls follow the shape of the dose curve; as a rule, active = well fitted cell-killing curve with a large enough effect; inconclusive = small, poorly fitted or top-dose-only effect, or effect the other way; inactive = no such curve, though single readings can be large or run the other way.
# Test: Viability qHTS for spleen associated tyrosine kinase inhibitor (SYKi) drug resistant MV4-11 cells (AID 1963824); also: nearly all actives have a fitted effect of over 35% in size
# Settings: SYKi-resistant MV4-11 viability, CellTiter-Glo, 72 h; series mostly up to 45 µM
# Summary of the method: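 SYK-inhibitor-resistant MV4-11 AML cells were seeded at 500 per well onto compound and cultured 72 hours (37 °C, 5% CO2). CellTiter-Glo was then added, and after 10 min at room temperature, luminescence gave viability.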
# Potency is read from the fitted curve at half-maximal effect.
SMILES,Potency,"viability, % of control"
CCCCCCC1C(=O)O[C@H](C)[C@H](NC(=O)c2cccc(NC=O)c2O)C(=O)O[C@@H](C)[C@@H]1OC(=O)CC(C)C (stereo not given in full),0.291 µM (active),
O=C(O)C(=O)c1cn(Cc2ccccc2)c2ccc(-c3ccc(OC(F)(F)F)cc3)cc12,20.6 µM (active),
CN(C)[C@@H]1C(=O)C(C(N)=O)=C(O)[C@@]2(O)C(=O)C3=C(O)c4c(O)cccc4[C@@](C)(O)[C@H]3C[C@@H]12,16.6 µM (active),
CNc1ccc2oc(C[C@H]3O[C@@]4(CC[C@H]3C)O[C@H](C(C)C(=O)c3ccc[nH]3)[C@H](C)C[C@H]4C)nc2c1C(=O)O (stereo not given in full),4.61 µM (active),
O=C(N[C@H]1CN2CCC1CC2)c1cc2cccc(Cl)c2s1,20.6 µM (active),
N#CC(O[C@@H]1O[C@H](CO)[C@@H](O)[C@H](O)[C@H]1O)c1ccccc1 (stereo not given in full),inactive,
OC1(c2ccc(Cl)cc2)c2ccccc2C2=NCCN21 (stereo not given),16.4 µM (active),
CCCCOC(=O)c1ccnc2cc(C(OCCN3CCCCC3)c3ccccc3Cl)sc12 (stereo not given),20.6 µM (active),
CC(=O)O[C@H]1CC[C@@]2(CI)C(=CC[C@@H]3[C@@H]2CC[C@]2(C)C(=O)CC[C@@H]32)C1,20.6 µM (active),
C#CCO[C@H]1CN2CCC1CC2,inactive,
CCCCCC[C@H]1C(=O)O[C@H](C)[C@H](NC(=O)c2cccc(NC=O)c2O)C(=O)O[C@@H](C)[C@@H]1OC(=O)CC(C)C,0.105 µM (active),
CCOC(=O)Nc1ccc(NCc2ccc(F)cc2)cc1N,18.6 µM (active),
C[C@@H]1O[C@@H](O[C@H]2CC[C@@]3(C)C(CC[C@@H]4C3CC[C@]3(C)[C@@H](C5=CC(=O)OC5)CC[C@]43O)C2)[C@H](O)[C@H](O)[C@H]1O (stereo not given in full),0.2 µM (active),
Cc1cc(SCc2sc(-c3ccc(C(F)(F)F)c(F)c3)nc2C)ccc1OCC(=O)O,18.6 µM (active),
COc1cc2c(cc1O)C1(C)CCC(O)C(C)(C)C1CC2=O (stereo not given),inactive,
COC1CC(=O)C23C(=O)NC(CC(C)C)C2C(C)=C(C)C(OO)C3/C=C(\C)CCC(O)C1O (stereo not given),7.96 µM (active),
CC(C)c1cccc(C(C)C)c1O,inactive,
CNC(=O)N1N=C(c2ccc(N)cc2)c2cc3c(cc2CC1C)OCO3 (stereo not given),2.31 µM (active),
Cc1sc2c(c1C)C(c1ccc(Cl)cc1)=NC(CC(=O)OC(C)(C)C)c1nnc(C)n1-2 (stereo not given),0.116 µM (active),
CC1=CC2(O)/C=C/C(C)(O)C(O)C(O)/C=C/C(=O)OC23C(=O)NC(CC(C)C)C3C1C (stereo not given),inactive,

SMILES,Potency,"viability, % of control"
C[C@]12CC[C@H]3[C@@H](CC[C@@]45O[C@H]4C(O)=C(C#N)C[C@]35C)[C@H]1CC[C@H]2O,11.9 µM (active),
CC[C@@H](C)[C@H]1C(=O)O[C@H](C(C)C)C(=O)N(C)[C@@H]([C@@H](C)CC)C(=O)O[C@H](C(C)C)C(=O)N(C)[C@@H]([C@H](C)CC)C(=O)O[C@H](C(C)C)C(=O)N1C,1.72 µM (active),
O=c1[nH]c2ccccc2n1CCCN1CCC(n2c(=O)[nH]c3cc(Cl)ccc32)CC1,18.6 µM (active),
Cn1cc(C2=C(c3cn(C4CCN(Cc5ccccn5)CC4)c4ccccc34)C(=O)NC2=O)c2ccccc21,5.25 µM (active),
CC(=O)C1CCC2C3CCC4C[C@@H](O)CCC4(C)C3CCC12C (stereo not given in full),14.6 µM (active),
CCNC(=O)CC1N=C(c2ccc(Cl)cc2)c2cc(OC)ccc2-n2c(C)nnc21 (stereo not given),8.33 µM (active) and inactive and 517 nM (active),
CC(CCc1ccc(O)cc1)O[C@@H]1O[C@H](CO[C@H]2OC[C@](O)(CO)[C@H]2O)[C@@H](O)[C@H](O)[C@H]1O (stereo not given in full),inactive,
C#CC1(O)CCC2C3CCC4=CC(=O)CCC4(C)C3CCC21C (stereo not given),11.8 µM (active),
C=C1C[C@]2(O)[C@@]3(C)CCC(=O)C(C)(C)C3=C(O)C(=O)[C@@]2(C)[C@@H]2C(=O)O[C@@](C)(C(=O)OC)C(=O)[C@@]12C,inactive,
CC(C)(O)C(=O)Nc1ccc([N+](=O)[O-])c(C(F)(F)F)c1,18.6 µM (active),
C=CC(C)(C)c1[nH]c2cccc3c2c1C[C@@H]1[C@@H]3[C@@H](OC(C)=O)[C@H](C)CN1C,1.01 µM (active),
C/C=C(\C)C(=O)O[C@H]1[C@H](OC(C)=O)[C@]2(CO)[C@H](O)[C@H](O)[C@]3(C)C(=CCC4[C@@]5(C)CC[C@H](O[C@@H]6O[C@H](C(=O)O)[C@@H](O)[C@H](O[C@@H]7OC[C@H](O)[C@H](O[C@@H]8OC[C@H](O)[C@H](O)[C@H]8O)[C@H]7O)[C@H]6O[C@@H]6O[C@H](CO)[C@@H](O)[C@H](O)[C@H]6O)C(C)(C)C5CC[C@]43C)[C@@H]2CC1(C)C (stereo not given in full),,68.2% [at 9.25 µM] (inactive)
CCCCCn1cc(C(=O)Oc2cccc3cccnc23)c2ccccc21,23.1 µM (active),
CC[C@H]1C[C@@H]2CC[C@@H](O2)[C@@H](C)C(=O)O[C@H](CC)C[C@H]2CC[C@H](O2)[C@H](C)C(=O)O[C@@H](C)C[C@@H]2CC[C@@H](O2)[C@@H](C)C(=O)O[C@H](CC)C[C@H]2CC[C@H](O2)[C@H](C)C(=O)O1,0.0137 µM (active),
CC(C)[C@H]1C(=O)N[C@H](CO)Cc2c[nH]c3cccc(c23)N1C,0.288 µM (active),
COc1ccc2c(c1OC)CN1CCc3cc4c(cc3C1C2)OCO4 (stereo not given),4.11 µM (active),
O=C1NC(=O)c2c1c1c3ccccc3n3c1c1c2c2ccccc2n1C1CCC3O1,0.0164 µM (active),
CCC(C)C1NC(=O)C2CCCN2C(=O)C(CC(C)C)OC(=O)CCNC(=O)C(C)N(C)C(=O)C(C(C)C)N(C)C1=O (stereo not given),5.44 µM (active),
CNC(=O)c1ccc(N2C(=S)N(c3ccc(C#N)c(C(F)(F)F)c3)C(=O)C23CCC3)cc1F,18.6 µM (active),
C/C=C1/CN2CC[C@]34C(=Nc5ccc(OC)cc53)C2C[C@@H]1C4(CO)C(=O)OC (stereo not given in full),inactive,
